# Out of some 48,000 compounds screened, about 13,000 (27%) showed an effect of 50% or more. The list shows a part of the results.
# Tested on: Wolbachia pipientis
# Experiment: Anti-Wolbachia Cell-Based Screen
# Assay type: functional
# Set-up: scale not given: in the data most compounds retested in dose-response had high values
# Settings: 5 µM
row,Compound,Percent Effect
1,CN(C)S(=O)(=O)N1CCC(c2ccnc(Nc3ccccn3)n2)C1 (stereo not given),92.82%
2,CN(C)CC1CN(Cc2cc(Cl)cc3cccnc23)CCO1 (stereo not given),-1.777%
3,Cc1ccc(N2CCCC(c3[nH]ncc3Cc3ccccc3)C2)nn1 (stereo not given),26.61%
4,CC1CN(S(=O)(=O)c2cc(S(C)(=O)=O)ccc2Br)c2cccnc2O1 (stereo not given),-14.61%
5,CCC(C)C(=O)NCc1cccc(OCCN(C)C2CCOCC2)c1 (stereo not given),6.512%
6,Cn1cc(-c2csc(N3CCOCC3)n2)cn1,-6.106%
7,CNC(=O)CS(=O)(=O)NC1CCC(C)CC1 (stereo not given),97.23%
8,Cn1cccc1-c1cc(C(=O)N2CCCCC2c2ccc(F)cc2)[nH]n1 (stereo not given),6.407%
9,Cc1noc(C)c1CN1CCn2cc(CNc3ccccn3)nc2C1.O=C(O)C(F)(F)F.O=C(O)C(F)(F)F,109%
10,Cc1cnc(N2CCC3(CC2)CC3CN(C)Cc2cccnc2)nc1.O=C(O)C(F)(F)F.O=C(O)C(F)(F)F (stereo not given),2.289%
11,CCOc1ccccc1OCCN(C)Cc1ncnn1CC,-5.335%
12,CNS(=O)(=O)c1cc(C(=O)N2CCCCCC2CC(C)C)co1 (stereo not given),3.036%
13,COc1cccc([C@@H]2CN(C(=O)c3ccc(C)cc3O)C[C@H]2C(=O)O)c1,2.23%
14,Cc1cccc(OC2CCN(c3ccc(C#N)cn3)CC2)n1,-50.95%
15,CC(=O)N[C@@H]1Cc2ccccc2[C@H]1Nc1nnc(C2CC2)o1,-5.354%
16,Cn1cc(-c2cc(C(F)F)n3nc(CCC(=O)O)nc3n2)cn1,133.7%
17,Fc1cccc2ncnc(NCCCc3ccncc3)c12,-47.88%
18,O=C(c1cnc2c(cnn2C2CCCC2)c1)N1CCCSCC1,112.1%
19,O=C(CCCN1CCCCC1)N1CCN(C(=O)c2ccc[nH]2)CC1,1.236%
20,Cc1nn(C)c(C)c1NC(=O)CN1CCN(c2nccs2)C(C)C1 (stereo not given),107.6%
21,CCOc1nnc(CN(Cc2ccccc2)CC(O)c2ccco2)s1 (stereo not given),2.067%
22,CSc1cccc(CN2CCC(CCC(=O)NCCN(C)C)CC2)c1,-5.054%

row,Compound,Percent Effect
1,O=C(Nc1ccc(F)cc1)C1CNCCN1C(=O)CSc1ccncc1 (stereo not given),-2.751%
2,CCCS(=O)(=O)N1CCC(NC(=O)c2cc(C)c(CC)s2)CC1,4.17%
3,Cc1cc(C2CCCN(C(=O)COc3ccc(F)cc3)C2)n[nH]1 (stereo not given),-12.08%
4,CCN(Cc1nc2c(cnn2C)c(=O)[nH]1)Cc1ccccc1C,-3.933%
5,Cl.O=C(NCc1ccc(Cl)cc1)N1CCN(CC(O)C2CC2)CC1 (stereo not given),116%
6,CC(O)Cc1cn(CC2CCN(c3nccc4occc34)CC2)nn1 (stereo not given),2.668%
7,Cc1csc([C@@H]2C[C@@H]3CCN(C(=O)c4cc(C)on4)C[C@H]3O2)n1,1.11%
8,O=C(O)C(F)(F)F.O=C1CC[C@H]2[C@H](CCN2c2ncc(F)cn2)N1c1ccccc1,111.8%
9,CCSc1cc(C(=O)NCc2ccccc2O)ccn1,-4.116%
10,Cc1cc(C[C@@H]2COC[C@@H]2NC(=O)CN2CCCCCC2)on1,40.3%
11,CCOCc1nc(N2CCOCC2)sc1C(=O)NCCCc1ccco1,102.3%
12,O=S(=O)(NCC(c1ccsc1)N1CCCCCC1)c1cccs1 (stereo not given),116.8%
13,Cc1ccc2c(c1)C(NC(=O)N(C)C)CC21CCN(CC2CC2)CC1.O=C(O)C(F)(F)F (stereo not given),116.9%
14,CC(=O)c1ccc(N2CCC(CO)(CCOc3ccccc3)CC2)nc1,-10.96%
15,O=c1c2cccnc2cnn1CC(O)c1ccc(Br)cc1 (stereo not given),-15.17%
16,CCc1nc(C2CCCN(C(=O)NC(C)C)C2)no1 (stereo not given),123.4%
17,CCCN1CCC(Nc2nc(CC)ns2)CC1,-19.08%
18,Cc1cc(SC(C)(C)C)ccc1NC(C)C(=O)NC(N)=O (stereo not given),0.5682%
19,Nc1cc(CCC2CN(Cc3ccc(C(=O)O)cc3)CCO2)ccn1 (stereo not given),7.558%
20,Fc1ccc(N2CCCN(c3ccc(Cn4ccnc4)cn3)CC2)cc1,119.2%
21,CN1CCCN(C(C(=O)O)c2ccc3c(c2)OCO3)CC1 (stereo not given),-6.004%
22,CSCCc1nc(C(C)C)nn1-c1ccncc1C,-5.681%

row,Compound,Percent Effect
1,O=C(NCc1nnc2n1CCC2)c1ccc(C2CCCO2)s1 (stereo not given),92.93%
2,O=C(O)C(F)(F)F.O=C(c1cc[nH]n1)N1CC[C@@H]2CN(Cc3ccccc3)S(=O)(=O)[C@@H]2CC1,-14%
3,O=C(NCC(O)c1cccc(F)c1)C1CCN(C2CCCCC2)CC1 (stereo not given),-12.87%
4,Cn1cnc2c1CCN(Cc1ccc(C(=O)N3CCCC3)cc1)C2,0.7019%
5,CN1CCCC2(CC1)CCN(C(=O)CCc1ccccc1F)CC2,-19.97%
6,Cc1nc(C)n(C2CCCN(C(=O)c3cc4ccccc4n3C)C2)n1 (stereo not given),8.769%
7,CC(C)CN1Cc2c(C(=O)NC3CC3)ncn2-c2ccccc2S1(=O)=O,24.74%
8,Cc1occc1CN(C)Cc1nc2c(cnn2C)c(=O)[nH]1,0.5275%
9,COCCN(C/C=C/c1ccccc1)Cc1ccccn1,-3.939%
10,Cc1cc(C(=O)N2CCCC(n3cncn3)C2)c(C)n1CC1CC1 (stereo not given),127.1%
11,CC1CN(C(=O)c2nccnc2N)c2ccc(F)cc2O1 (stereo not given),-7.593%
12,Cn1c2c(ccc1=O)CCN(Cc1ccoc1)CC2.O=C(O)C(F)(F)F,97.4%
13,O=S(=O)(CCO)Cc1ccc(OC(F)F)cc1,-13.52%
14,Cc1noc(C)c1-c1nc(C2CCCN(C(=O)C(C)C)C2)ccc1CO (stereo not given),110.5%
15,C[C@@H]1CN(C2CCN(Cc3cnc(-c4cccs4)nc3)CC2)C[C@H](C)O1,-8.003%
16,CC(C)(C)C(O)CN1CCN(CC(=O)NCC(F)(F)F)CC1 (stereo not given),8.391%
17,CCc1ccccc1CN1CCN(Cc2ncc[nH]2)[C@H]2CS(=O)(=O)C[C@H]21,21.76%
18,O=C1COC2(CCN(C(=O)c3ccoc3)CC2)CN1Cc1cccnc1,89.17%
19,CC(CCN1CCOCC1)NC(=O)c1cccc(C(F)(F)F)c1F (stereo not given),-6.149%
20,O=C(N[C@@H]1CN(CC2CC2)[C@@H]2CCCO[C@@H]21)c1cscn1.O=C(O)C(F)(F)F,102.8%
21,O=C(C1CCCCO1)N1CCc2ncnc(NCCO)c2CC1 (stereo not given),-13.54%
22,NC(=O)Cn1ccnc1C1CCCN(Cc2cccc(Cl)c2F)C1 (stereo not given),-13.72%

row,Compound,Percent Effect
1,O=C(Cn1cc(I)cn1)N1CCOCC1,0.7374%
2,N#Cc1cnn(C(=O)CCCOc2ccccc2Cl)c1N,5.085%
3,NCC(=O)N1CCCC1c1ccc(C(=O)NCc2ccoc2)s1 (stereo not given),-13.99%
4,CC(C)(C)Cc1noc2ncc(C(=O)N3CCSCC3)cc12,-2.131%
5,Cc1c(C)n(CC(O)CN2CCOCC2)c2c(Cl)cccc12.Cl (stereo not given),0.7413%
6,c1cncc(-c2nc(C3CC3)ncc2-c2ccnc(N3CCCC3)n2)c1,90.28%
7,CN(Cc1ccco1)[C@@H]1CN(C(=O)c2ccnnc2)C[C@@H]2CCCO[C@@H]21.O=C(O)C(F)(F)F,1.243%
8,CC1(c2ccccc2)CCC(=O)N(CCN2CCOCC2)C1 (stereo not given),8.315%
9,CCNC(=O)Cn1ncc(N(C)CCc2ccccc2)cc1=O,6.09%
10,CN1C[C@@H](n2cnc(-c3ccccc3)c2-c2nccn2C)C[C@H]1C(=O)O,-7.865%
11,CCc1ccc(C(=O)NCc2cccc(S(=O)(=O)NC)c2)o1,104.9%
12,O=C(O)c1ccc2c(c1)C1(CCCCC1)CN2C(=O)c1ccnnc1,-1.269%
13,COc1ccc(-c2cnc3c(c2)CN(C2CC2)C(=O)CCN3)cc1,106.7%
14,CN1CCCN(C(=O)c2nc3c(o2)CN(C(=O)c2cccnc2)C3)CC1.O=C(O)C(F)(F)F.O=C(O)C(F)(F)F,-2.795%
15,CN(C)c1ncc(I)c(C2CCCCN2S(C)(=O)=O)n1 (stereo not given),26.22%
16,CC(C)CN1C(=O)CO[C@@H]2CN(C(=O)C3CCOCC3)C[C@H]21,-22.5%
17,CN1CC(C(=O)NC(C)(C)CNC(=O)OC(C)(C)C)CC1=O (stereo not given),-3.275%
18,Cc1nc(CN2C[C@@H](CN3CCOCC3)[C@@H](CO)C2)c2ccccn12,6.539%
19,COCCn1cc(C(=O)N2CCCC2c2cc(C)on2)c2ccccc21 (stereo not given),-11.13%
20,CN(Cc1ccccc1)C(=O)CS(=O)(=O)Cc1ccc(Cl)c(Cl)c1,-2.386%
21,CN(c1ccncn1)C1CC2(CCN(C(=O)c3ccsc3)C2)C1 (stereo not given),9.271%
22,Cc1ccc(CN2C[C@@H]3COC[C@@H](NS(C)(=O)=O)[C@@H]3C2)o1.O=C(O)C(F)(F)F,-14.86%

row,Compound,Percent Effect
1,CCOCc1ncn2c1CN(C(=O)Nc1ccccc1)CC2,106.5%
2,Cn1ccnc1-c1noc(NCc2ccc(Br)cc2)n1,0.2508%
3,CCc1cnc(N)nc1NCCC(=O)NC1CCCCC1,31.74%
4,Cc1c(F)cccc1S(=O)(=O)N(C)CC(C)O (stereo not given),10.31%
5,c1cnc(N2CC3(CCN(C4CCOC4)CC3)c3ccccc32)nc1 (stereo not given),13%
6,CCCc1nnc(N2CCC(C3CCN(C)CC3)CC2)o1,-0.3277%
7,CCc1cnc(N)nc1NCCCn1nc(C)nc1C,4.841%
8,Cc1cc(C)c(CNC(=O)N2CCOC(c3ccccc3)C2)c(=O)[nH]1 (stereo not given),99.02%
9,CN1CCCC1c1ccnc(-c2ccccn2)n1 (stereo not given),114%
10,C[C@@H]1CN(c2cc(N3CCC(O)CC3)ncn2)C[C@@]1(O)C1CC1,-16.8%
11,CCc1ccc2nc(NCCOCCO)cc(C)c2c1,107.5%
12,CCc1nc(NCC2CCCN(C(=O)C3CC3)C2)c2cnn(C)c2n1 (stereo not given),149.3%
13,Cc1nccn1C1CCCN(C(=O)c2cccc(Cn3ccnc3)c2)C1 (stereo not given),99.35%
14,CCOCC1CN(C(=O)COc2ccccc2C)Cc2ncn(C)c21.O=C(O)C(F)(F)F (stereo not given),-10.67%
15,Cn1cc(-c2ncc3c(c2C(=O)O)CCN(CC2CC2)C3)cn1.O=C(O)C(F)(F)F.O=C(O)C(F)(F)F,86.35%
16,Cc1ncsc1C(=O)NC1CCN(CCC(N)=O)CC1,-6.823%
17,CN(C)C[C@@H]1CN(C(=O)c2cc(S(N)(=O)=O)ccc2F)C[C@@H]1CO,8.109%
18,CC(NC1CCN(CCS(C)(=O)=O)CC1)c1ccc(Cl)cc1 (stereo not given),-9.034%
19,CCCc1cnc(C)nc1N1CCC(F)(F)CC1,-3.547%
20,c1ccc(CNC[C@H]2COCc3nc4cccnc4n32)cc1,10.55%
21,Cc1nnc(CN(Cc2ccc(Cl)c(Cl)c2)C2CC2)o1,12.83%
22,Cc1nccc([C@@H]2C[C@@H]3CCN(S(=O)(=O)N(C)C)C[C@H]3O2)n1,88.34%
